The record followed here is paper PMC7862700, “An all-to-all approach to the identification of sequence-specific readers for epigenetic DNA modifications on cytosine”.

What all share (assay): DAPPL (digital affinity profiling via proximity ligation, sequencing); 10 mM Tris-HCl pH 7.5, 50 mM NaCl, 1 mM DTT, 4% glycerol, room temperature, 30 min; GST-TFs on glutathione beads, 16-mer random dsDNA library, 0.1% formaldehyde crosslink after washing; high values mean tight binding
One assay has as its target T1, FEV (Homo sapiens, UniProt Q99581 1-238).
T1 sequence: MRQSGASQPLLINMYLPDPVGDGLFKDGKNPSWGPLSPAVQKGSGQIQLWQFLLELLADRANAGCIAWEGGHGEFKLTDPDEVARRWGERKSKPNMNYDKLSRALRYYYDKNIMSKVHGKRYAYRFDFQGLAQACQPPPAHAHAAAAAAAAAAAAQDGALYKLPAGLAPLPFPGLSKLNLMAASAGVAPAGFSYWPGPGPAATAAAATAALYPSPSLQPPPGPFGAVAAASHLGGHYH
Particulars: protein: recombinant; tags: N-terminal GST; dsDNA, one strand shown. A digest of the protocol:
(§1)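 Human transcription factors were made in yeast as GST fusions, captured on glutathione beads and barcoded with DNA. With a tag-only sample included, the pool was incubated with 200 nmole of a random double-stranded 16-mer DNA library in Tris/NaCl/DTT/glycerol buffer at room temperature for 30 min, then crosslinked with 0.1% formaldehyde after washing, ligated by proximity, amplified and sequenced. For binding signal, each hexamer's read frequency for a factor is divided by its frequency for the tag-only sample.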

A further assay has as its target ETV5 (Homo sapiens, UniProt P41161 1-510). The following applies: protein: recombinant; tags: N-terminal GST; dsDNA, one strand shown. A digest of the protocol:
as §1

Another assay has as its target HSF1 (Homo sapiens, UniProt Q00613 1-529). The following applies: protein: recombinant; tags: N-terminal GST; chain copies: 3; dsDNA, one strand shown. A digest of the protocol:
as §1

In another assay the target is T2, SPIC (Homo sapiens, UniProt Q8N5J4 1-248).
T2 sequence: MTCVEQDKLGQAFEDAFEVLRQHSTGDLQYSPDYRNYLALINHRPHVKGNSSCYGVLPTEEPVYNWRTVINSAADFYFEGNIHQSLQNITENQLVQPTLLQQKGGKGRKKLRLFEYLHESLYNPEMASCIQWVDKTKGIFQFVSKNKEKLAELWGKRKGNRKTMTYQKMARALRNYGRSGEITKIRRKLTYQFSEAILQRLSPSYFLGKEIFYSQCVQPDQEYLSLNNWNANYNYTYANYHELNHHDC
The following applies: protein: recombinant; tags: N-terminal GST; dsDNA, one strand shown. A digest of the protocol: as §1

In another assay the target is ELF4 (Homo sapiens, UniProt Q99607 1-663). Particulars: protein: recombinant; tags: N-terminal GST; dsDNA, one strand shown. A digest of the protocol: as §1
ELF4, sequence (Q99607 whole entry): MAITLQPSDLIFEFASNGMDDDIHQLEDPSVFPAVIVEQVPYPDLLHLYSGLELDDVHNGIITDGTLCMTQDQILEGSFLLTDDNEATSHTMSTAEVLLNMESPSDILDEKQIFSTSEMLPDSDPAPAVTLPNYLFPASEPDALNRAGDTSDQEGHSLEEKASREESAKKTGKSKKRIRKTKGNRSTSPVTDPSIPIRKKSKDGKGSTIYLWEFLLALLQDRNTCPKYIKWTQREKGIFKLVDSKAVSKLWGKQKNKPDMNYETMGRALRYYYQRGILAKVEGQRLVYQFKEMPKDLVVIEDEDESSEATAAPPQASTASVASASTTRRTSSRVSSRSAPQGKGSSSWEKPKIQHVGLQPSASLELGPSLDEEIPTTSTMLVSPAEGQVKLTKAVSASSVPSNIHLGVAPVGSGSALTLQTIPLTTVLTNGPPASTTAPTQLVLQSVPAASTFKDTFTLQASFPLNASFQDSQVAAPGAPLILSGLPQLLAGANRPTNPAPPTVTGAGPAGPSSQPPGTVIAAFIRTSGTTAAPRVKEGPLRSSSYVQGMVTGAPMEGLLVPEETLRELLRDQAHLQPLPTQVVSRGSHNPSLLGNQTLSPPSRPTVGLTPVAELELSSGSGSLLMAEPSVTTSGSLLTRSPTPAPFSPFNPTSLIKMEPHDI
The target of a further assay is T3, ELK4 (Homo sapiens, UniProt P28324-2 1-405).
T3 sequence: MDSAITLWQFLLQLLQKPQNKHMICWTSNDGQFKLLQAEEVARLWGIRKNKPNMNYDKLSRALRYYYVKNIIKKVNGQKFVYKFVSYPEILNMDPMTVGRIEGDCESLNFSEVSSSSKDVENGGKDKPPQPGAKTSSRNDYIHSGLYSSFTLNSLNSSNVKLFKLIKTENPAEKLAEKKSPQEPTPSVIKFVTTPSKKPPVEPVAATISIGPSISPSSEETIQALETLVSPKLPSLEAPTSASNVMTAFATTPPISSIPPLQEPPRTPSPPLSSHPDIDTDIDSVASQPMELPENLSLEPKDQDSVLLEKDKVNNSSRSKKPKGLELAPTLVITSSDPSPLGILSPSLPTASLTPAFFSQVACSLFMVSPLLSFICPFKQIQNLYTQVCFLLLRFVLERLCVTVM
The following applies: protein: recombinant; tags: N-terminal GST; dsDNA, one strand shown. A digest of the protocol:
as §1

The next assay addresses T4, ETV2 (Homo sapiens, UniProt O00321 1-342).
T4 sequence: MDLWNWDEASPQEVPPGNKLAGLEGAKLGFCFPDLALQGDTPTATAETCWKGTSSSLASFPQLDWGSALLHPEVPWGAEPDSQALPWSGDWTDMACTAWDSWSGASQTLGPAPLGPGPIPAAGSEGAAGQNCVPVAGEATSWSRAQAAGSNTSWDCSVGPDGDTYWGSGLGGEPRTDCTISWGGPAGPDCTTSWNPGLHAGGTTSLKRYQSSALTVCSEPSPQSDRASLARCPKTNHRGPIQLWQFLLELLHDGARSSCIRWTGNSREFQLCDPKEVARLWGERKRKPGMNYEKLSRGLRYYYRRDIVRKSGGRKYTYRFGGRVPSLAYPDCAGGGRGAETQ
Particulars: protein: recombinant; tags: N-terminal GST; dsDNA, one strand shown. A digest of the protocol:
as §1

Another assay deals with T5, ELF3 (Homo sapiens, UniProt P78545 1-371).
T5 sequence: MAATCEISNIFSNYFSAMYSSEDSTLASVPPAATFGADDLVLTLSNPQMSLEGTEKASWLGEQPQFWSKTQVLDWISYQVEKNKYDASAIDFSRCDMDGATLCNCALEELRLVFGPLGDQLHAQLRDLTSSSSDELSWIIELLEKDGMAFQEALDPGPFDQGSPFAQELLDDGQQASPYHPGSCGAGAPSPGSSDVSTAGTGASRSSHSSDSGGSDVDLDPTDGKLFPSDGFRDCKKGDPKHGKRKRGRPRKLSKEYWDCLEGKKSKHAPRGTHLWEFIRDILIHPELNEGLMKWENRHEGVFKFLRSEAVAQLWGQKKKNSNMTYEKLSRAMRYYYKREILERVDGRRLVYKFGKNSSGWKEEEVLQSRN
Particulars: protein: recombinant; tags: N-terminal GST; dsDNA, one strand shown. A digest of the protocol: as §1

A further assay deals with CRX (Homo sapiens, UniProt O43186 1-299). Particulars: protein: recombinant; tags: N-terminal GST; dsDNA, one strand shown. A digest of the protocol:
as §1

The target of the next assay is ETV1 (Homo sapiens, UniProt P50549 1-477). Particulars: protein: recombinant; tags: N-terminal GST; dsDNA, one strand shown. A digest of the protocol:
as §1

In a further assay the target is T6, ERF (Homo sapiens, UniProt P50548 1-548).
T6 sequence: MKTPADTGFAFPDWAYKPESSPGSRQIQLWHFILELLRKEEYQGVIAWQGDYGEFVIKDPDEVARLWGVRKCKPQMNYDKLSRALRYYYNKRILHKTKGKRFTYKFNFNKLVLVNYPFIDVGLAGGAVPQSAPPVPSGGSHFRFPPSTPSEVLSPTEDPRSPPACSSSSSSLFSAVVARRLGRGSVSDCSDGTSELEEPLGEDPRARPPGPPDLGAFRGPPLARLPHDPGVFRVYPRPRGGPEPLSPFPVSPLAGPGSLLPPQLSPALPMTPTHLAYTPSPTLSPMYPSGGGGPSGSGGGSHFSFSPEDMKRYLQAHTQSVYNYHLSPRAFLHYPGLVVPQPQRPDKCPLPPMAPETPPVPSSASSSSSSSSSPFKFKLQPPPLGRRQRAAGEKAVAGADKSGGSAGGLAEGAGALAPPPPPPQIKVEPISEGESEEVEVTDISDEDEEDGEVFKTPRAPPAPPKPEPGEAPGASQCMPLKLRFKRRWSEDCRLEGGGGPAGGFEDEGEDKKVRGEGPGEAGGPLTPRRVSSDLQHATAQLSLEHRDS
Particulars: protein: recombinant; tags: N-terminal GST; dsDNA, one strand shown. A digest of the protocol: as §1

For the next assay, the target named is T7, ETV3L (Homo sapiens, UniProt Q6ZN32 1-361).
T7 sequence: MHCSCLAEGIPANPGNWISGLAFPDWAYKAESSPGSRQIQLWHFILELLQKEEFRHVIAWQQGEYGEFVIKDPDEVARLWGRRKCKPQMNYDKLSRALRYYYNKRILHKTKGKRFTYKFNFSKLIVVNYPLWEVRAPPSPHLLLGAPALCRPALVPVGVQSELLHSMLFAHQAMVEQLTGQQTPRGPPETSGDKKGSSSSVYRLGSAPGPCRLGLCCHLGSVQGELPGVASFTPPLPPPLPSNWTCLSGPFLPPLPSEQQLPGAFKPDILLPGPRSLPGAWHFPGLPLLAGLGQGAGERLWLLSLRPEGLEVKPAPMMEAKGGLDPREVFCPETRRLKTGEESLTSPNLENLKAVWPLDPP
The following applies: protein: recombinant; tags: N-terminal GST; dsDNA, one strand shown. A digest of the protocol:
as §1

The target in a further assay is T8, ETS2 (Homo sapiens, UniProt P15036 1-469).
T8 sequence: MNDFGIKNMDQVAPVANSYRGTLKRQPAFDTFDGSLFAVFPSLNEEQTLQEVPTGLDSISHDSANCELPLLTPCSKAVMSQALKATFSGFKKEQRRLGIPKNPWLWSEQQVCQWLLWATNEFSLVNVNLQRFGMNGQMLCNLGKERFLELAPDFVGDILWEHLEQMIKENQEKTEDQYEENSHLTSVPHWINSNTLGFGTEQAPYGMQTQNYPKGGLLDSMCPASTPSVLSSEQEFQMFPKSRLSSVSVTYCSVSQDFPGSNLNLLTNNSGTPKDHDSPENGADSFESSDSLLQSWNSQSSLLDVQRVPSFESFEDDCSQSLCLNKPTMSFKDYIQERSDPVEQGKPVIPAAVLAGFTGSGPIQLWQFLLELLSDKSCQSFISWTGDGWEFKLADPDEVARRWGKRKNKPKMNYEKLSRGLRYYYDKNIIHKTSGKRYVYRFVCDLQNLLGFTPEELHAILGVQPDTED
The following applies: protein: recombinant; tags: N-terminal GST; dsDNA, one strand shown. A digest of the protocol:
as §1

For the next assay, the target named is T9, SPDEF (Homo sapiens, UniProt O95238 1-335).
T9 sequence: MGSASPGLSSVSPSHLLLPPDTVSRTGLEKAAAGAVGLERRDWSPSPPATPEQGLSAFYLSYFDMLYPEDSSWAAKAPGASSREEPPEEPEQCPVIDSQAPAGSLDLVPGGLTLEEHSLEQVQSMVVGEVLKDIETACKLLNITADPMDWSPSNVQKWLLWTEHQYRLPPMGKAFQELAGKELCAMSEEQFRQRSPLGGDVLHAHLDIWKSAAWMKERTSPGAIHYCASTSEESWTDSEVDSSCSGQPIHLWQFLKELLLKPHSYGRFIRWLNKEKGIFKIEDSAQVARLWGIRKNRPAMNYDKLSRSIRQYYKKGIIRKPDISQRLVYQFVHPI
Particulars: protein: recombinant; tags: N-terminal GST; dsDNA, one strand shown. A digest of the protocol: as §1

A further assay has as its target T10, ETV7 (Homo sapiens, UniProt Q9Y603 1-341).
T10 sequence: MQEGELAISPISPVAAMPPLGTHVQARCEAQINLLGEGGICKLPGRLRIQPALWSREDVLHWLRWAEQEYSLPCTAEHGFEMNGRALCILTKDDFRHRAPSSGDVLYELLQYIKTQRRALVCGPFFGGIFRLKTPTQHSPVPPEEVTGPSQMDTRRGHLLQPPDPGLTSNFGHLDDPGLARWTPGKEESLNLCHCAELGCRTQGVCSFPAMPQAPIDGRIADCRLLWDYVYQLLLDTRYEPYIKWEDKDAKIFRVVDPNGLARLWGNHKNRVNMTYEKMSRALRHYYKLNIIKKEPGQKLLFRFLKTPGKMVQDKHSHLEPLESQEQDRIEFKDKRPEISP
Particulars: protein: recombinant; tags: N-terminal GST; dsDNA, one strand shown. A digest of the protocol:
as §1

A further assay has as its target T11, ELF5 (Homo sapiens, UniProt Q9UKW6-2 1-255).
T11 sequence: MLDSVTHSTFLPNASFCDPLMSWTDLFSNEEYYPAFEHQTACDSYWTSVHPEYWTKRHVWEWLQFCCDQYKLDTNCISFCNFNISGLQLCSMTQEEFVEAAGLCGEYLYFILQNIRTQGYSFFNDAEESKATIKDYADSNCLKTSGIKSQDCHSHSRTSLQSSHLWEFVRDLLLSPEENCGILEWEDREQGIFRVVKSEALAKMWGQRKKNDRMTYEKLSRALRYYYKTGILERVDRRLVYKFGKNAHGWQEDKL
The following applies: protein: recombinant; tags: N-terminal GST; dsDNA, one strand shown. A digest of the protocol:
as §1

The next assay deals with T12, ETV3 (Homo sapiens, UniProt P41162-2 1-143).
T12 sequence: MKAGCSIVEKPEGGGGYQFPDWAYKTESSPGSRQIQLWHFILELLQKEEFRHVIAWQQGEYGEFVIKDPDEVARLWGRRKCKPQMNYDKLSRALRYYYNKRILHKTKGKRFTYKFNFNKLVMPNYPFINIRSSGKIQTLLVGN
Particulars: protein: recombinant; tags: N-terminal GST; dsDNA, one strand shown. A digest of the protocol: as §1

A further assay concerns the target ETV6 (Homo sapiens, UniProt P41212 1-452). The following applies: protein: recombinant; tags: N-terminal GST; dsDNA, one strand shown. A digest of the protocol: as §1

ETV6, sequence (P41212 whole entry): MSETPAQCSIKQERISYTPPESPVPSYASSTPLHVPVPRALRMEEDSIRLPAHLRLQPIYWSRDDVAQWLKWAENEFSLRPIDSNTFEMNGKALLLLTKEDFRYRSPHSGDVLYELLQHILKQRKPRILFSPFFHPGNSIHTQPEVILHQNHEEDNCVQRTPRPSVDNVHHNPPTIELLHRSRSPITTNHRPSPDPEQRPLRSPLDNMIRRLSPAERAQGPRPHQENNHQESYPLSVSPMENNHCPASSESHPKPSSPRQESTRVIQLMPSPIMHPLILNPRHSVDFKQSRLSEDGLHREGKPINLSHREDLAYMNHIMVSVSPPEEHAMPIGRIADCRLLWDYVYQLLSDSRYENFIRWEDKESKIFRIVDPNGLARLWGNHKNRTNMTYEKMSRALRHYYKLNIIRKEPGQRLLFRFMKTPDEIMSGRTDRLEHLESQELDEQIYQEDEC
HSF1, sequence (Q00613 whole entry): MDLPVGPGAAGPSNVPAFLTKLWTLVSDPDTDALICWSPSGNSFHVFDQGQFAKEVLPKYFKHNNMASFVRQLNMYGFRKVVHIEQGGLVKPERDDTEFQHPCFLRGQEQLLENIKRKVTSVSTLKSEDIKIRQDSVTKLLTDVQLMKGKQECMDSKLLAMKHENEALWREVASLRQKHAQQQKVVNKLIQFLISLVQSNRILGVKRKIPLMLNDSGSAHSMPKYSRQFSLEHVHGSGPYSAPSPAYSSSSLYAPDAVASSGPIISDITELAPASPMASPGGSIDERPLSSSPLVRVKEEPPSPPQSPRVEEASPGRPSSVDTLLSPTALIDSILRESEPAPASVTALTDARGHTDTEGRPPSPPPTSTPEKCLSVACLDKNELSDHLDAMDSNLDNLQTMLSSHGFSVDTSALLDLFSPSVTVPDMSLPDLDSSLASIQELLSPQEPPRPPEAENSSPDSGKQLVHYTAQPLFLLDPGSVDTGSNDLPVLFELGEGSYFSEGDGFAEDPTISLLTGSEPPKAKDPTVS
ETV5, sequence (P41161 whole entry): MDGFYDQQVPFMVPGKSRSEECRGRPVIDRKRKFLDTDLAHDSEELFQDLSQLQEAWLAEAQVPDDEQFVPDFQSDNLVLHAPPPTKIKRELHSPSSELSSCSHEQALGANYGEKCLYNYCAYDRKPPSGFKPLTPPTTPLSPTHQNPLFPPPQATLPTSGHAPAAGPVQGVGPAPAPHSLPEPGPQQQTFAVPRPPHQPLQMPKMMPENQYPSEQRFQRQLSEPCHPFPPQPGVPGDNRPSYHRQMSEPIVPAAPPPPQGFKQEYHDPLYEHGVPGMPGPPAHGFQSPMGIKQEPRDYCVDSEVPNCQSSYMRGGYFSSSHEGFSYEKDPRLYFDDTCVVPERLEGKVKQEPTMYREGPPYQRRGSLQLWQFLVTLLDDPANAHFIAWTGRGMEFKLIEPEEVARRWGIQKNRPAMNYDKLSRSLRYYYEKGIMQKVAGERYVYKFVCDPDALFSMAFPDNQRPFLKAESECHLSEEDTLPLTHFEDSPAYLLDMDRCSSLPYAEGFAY
ETV1, sequence (P50549 whole entry): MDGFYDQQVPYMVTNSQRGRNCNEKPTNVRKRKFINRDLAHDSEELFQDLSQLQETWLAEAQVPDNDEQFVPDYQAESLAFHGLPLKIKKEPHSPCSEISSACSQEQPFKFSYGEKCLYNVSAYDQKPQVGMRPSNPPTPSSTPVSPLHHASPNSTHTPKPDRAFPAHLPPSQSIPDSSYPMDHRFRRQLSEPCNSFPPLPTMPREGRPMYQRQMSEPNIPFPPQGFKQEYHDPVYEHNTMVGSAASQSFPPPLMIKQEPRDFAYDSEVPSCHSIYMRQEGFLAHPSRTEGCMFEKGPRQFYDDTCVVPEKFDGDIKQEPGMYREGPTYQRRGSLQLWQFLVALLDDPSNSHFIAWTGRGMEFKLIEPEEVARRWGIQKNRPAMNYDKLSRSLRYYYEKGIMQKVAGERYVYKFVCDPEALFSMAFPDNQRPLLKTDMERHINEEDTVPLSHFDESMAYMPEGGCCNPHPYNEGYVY
CRX, sequence (O43186 whole entry): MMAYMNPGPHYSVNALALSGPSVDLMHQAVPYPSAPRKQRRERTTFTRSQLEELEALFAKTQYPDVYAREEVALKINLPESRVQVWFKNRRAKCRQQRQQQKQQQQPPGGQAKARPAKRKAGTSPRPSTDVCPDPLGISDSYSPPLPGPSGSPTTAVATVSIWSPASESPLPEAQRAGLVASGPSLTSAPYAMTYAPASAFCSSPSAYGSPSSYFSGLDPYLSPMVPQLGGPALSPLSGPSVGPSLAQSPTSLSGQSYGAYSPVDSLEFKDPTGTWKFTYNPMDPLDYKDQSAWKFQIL

Regarding AAGTAT, the binding signal in the assay with FEV was 1.34 fold enrichment (6-mer frequency, TF over GST control); with ETV5, 1.38 fold enrichment (6-mer frequency, TF over GST control); in the assay with HSF1, 1.38 fold enrichment (6-mer frequency, TF over GST control); in the assay with SPIC, 1.49 fold enrichment (6-mer frequency, TF over GST control); with ELF4, 1.4 fold enrichment (6-mer frequency, TF over GST control); in the assay with ELK4, 1.31 fold enrichment (6-mer frequency, TF over GST control). Also, the binding signal with ETV2 is 1.42 fold enrichment (6-mer frequency, TF over GST control); with ELF3, 1.35 fold enrichment (6-mer frequency, TF over GST control); in the assay with CRX it was 1.57 fold enrichment (6-mer frequency, TF over GST control); in the assay with ETV1, 1.44 fold enrichment (6-mer frequency, TF over GST control); with ERF, 1.38 fold enrichment (6-mer frequency, TF over GST control); with ETV3L, 1.47 fold enrichment (6-mer frequency, TF over GST control). The binding signal with ETS2 was 1.46 fold enrichment (6-mer frequency, TF over GST control); in the assay with SPDEF it was 1.31 fold enrichment (6-mer frequency, TF over GST control); with ETV7 it was 1.5 fold enrichment (6-mer frequency, TF over GST control); with ELF5 it was 1.56 fold enrichment (6-mer frequency, TF over GST control); with ETV3, 1.46 fold enrichment (6-mer frequency, TF over GST control); in the assay with ETV6 it was 1.58 fold enrichment (6-mer frequency, TF over GST control).
